D1 antagonist: human D1 dopamine receptor antagonism | activity change, negative = inhibition, % at 10 µM | HEK293 TREx D1 cells, calcium flux, dopamine EC80; hits give low values | AID 504652 | 360,000 tested, 3.2% active; in the data active = activity change below about -30%
Target sequence (P21728 whole entry, looked up): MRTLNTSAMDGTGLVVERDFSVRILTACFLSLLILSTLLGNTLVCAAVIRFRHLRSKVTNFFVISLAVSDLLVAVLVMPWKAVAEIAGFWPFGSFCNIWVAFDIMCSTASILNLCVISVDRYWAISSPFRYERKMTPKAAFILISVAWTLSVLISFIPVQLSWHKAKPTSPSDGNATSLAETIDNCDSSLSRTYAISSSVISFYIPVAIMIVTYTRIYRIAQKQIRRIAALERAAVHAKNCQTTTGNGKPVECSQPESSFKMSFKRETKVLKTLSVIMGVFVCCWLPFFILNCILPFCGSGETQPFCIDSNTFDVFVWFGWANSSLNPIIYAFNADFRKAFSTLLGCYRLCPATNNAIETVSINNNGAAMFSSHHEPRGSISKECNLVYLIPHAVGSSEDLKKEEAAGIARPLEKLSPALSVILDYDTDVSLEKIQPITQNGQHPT
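Using tetracycline-induced force-coupled D1 Hek293 cells and a calcium dye, signals were followed for 180 s after compound, then for 180 s after EC80 dopamine, to detect inhibitors.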
TRHR ag: TRH receptor (human) agonism; P34981; TRHR cells, calcium flux fluo-8, FDSS agonist mode; activation, % at 2 µM; 360,000 tested, 0.18% active; AID 493084
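Read-out: compound-evoked intracellular calcium rise in TRHR cells, fluo-8 dye, kinetic FDSS fluorescence at 1 s/cycle following a 10-cycle baseline. Cells cultured overnight before dye loading (30 min–1.5 h, RT).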
D1 ag: human D1 receptor agonism; activation, % at 2 µM; P21728; HEK293 T-REx D1 cells, calcium flux, agonist mode; 360,000 tested, 1% active; AID 504660
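Tetracycline-induced HEK293 TREx D1 cells, force-coupled to calcium signalling, were dye-loaded with a no-wash calcium kit. Compound was pin-added after a 10 s baseline. Fluorescence was read kinetically at 1 cycle/s for 180 s, with calcium rises flagged as agonism.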
TRHR PAM: allosteric enhancers of human TRH receptor; P34981; TRHR cells, fluo-8 calcium fluorescence, EC20 TRH enhancement; enhancement, % at 2 µM; 360,000 tested, 0.66% active; in the data active = enhancement above about 30%
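Enhancer read-out: after compound pinning and an initial kinetic agonist-mode read, an EC20 of TRH (10 nM final) was injected and fluo-8 calcium signal (Ex 480/Em 530) followed at 1 s/cycle for 100 cycles in TRHR-expressing cells.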
D1 PAM: human D1 dopamine receptor positive modulation. potentiation, % at 10 µM. 360,000 tested, 0.036% active. HEK293 TREx D1 cells, calcium flux, dopamine EC20 potentiation. P21728; in the data active = potentiation above about 30%
Glioma ERSR ind: inducers of ER stress response in human glioma cells. 420,000 tested, 0.02% active. U87-MG GRP78 promoter luciferase reporter, 16 h. AID 602332. Potency, µM, usual class: activators; active = well fitted activation curve with a large enough effect; note: series mostly up to about 76 µM; nearly all actives have a fitted effect of over 35% in size
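Stably transfected U87-MG human glioma cells carrying a GRP78-based luminescent sensor were seeded at 1000 cells/well, pin-dosed with compounds and incubated 16 h. Luciferase reagent was then added, and end-point luminescence was read after 10 min at room temperature.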
Of the large screens only hits and unclear results are named; the others gave an inactive call; ! = not confirmed by another sample. Compounds with a hit are over-represented: about 4% of the library has one in this group of screens. Cut-off read from the data, not from the text of the source, unless noted: active = activation above about 30%; inactive = the rest.

CCOc1ccc(NC(=O)CN(C)C(=O)c2ccc(=O)[nH]c2)cc1OCC	D1 antagonist -77
CCCCn1c(C)cc2c(c1=O)C1O[C@](c3ccsc3)(Cc3ccccc31)O2	TRHR PAM 33.0 (no result: Glioma ERSR ind)
OC1CCCN(C(=S)Nc2ccc(SC(F)F)cc2)C1 (configuration not stated)	none
Cc1ccc(S(=O)(=O)NCC(=O)OCc2csc(-c3ccccc3)n2)cc1	TRHR PAM 33
c1cncc(CNc2ncnc3sc4c(c23)CCC4)c1	D1 antagonist -43.4
Cc1ccc(C2c3[nH]c4ccccc4c3CCN2C(=O)CSc2ccccc2)cc1 (configuration not stated)	none
Cc1cc(C(=O)Nc2ccc(OCc3ccccc3)cc2)c(C)o1	none
COc1cc(C(=O)Oc2cc(C)cc(C)c2)cc(OC)c1OC	none
CC(=O)N1c2c(cc(Br)cc2S(=O)(=O)NCC2COc3ccccc3O2)CC1C (configuration not stated)	Glioma ERSR ind 40µM
CCCc1cc(=O)[nH]c(SCC(=O)N(C)CC(=O)Nc2ccc(F)cc2)n1	none
COc1ccccc1NC1=C(C)C(=O)CC1	none
C/C=C(\C)CN1CCN(c2ccccc2)CC1	none
N#CC(C(=O)NCc1ccccc1)c1nc2ccccc2nc1N1CCCC1 (configuration not stated)	none
Cc1cc(C)cc(NC(=O)N2CCC(c3nc4ccccc4o3)CC2)c1	none
Cc1ccc(S(=O)(=O)NC(C)(C)CN2CCNCC2)cc1	none
Cc1cccc(C)c1OCc1nnc(SCC(=O)Nc2ccc(N3CCOCC3)cc2)o1	D1 ag 41 (no result: D1 PAM)
CC(=O)Oc1ccc(-c2cc3ccc(OC(C)=O)cc3oc2=O)cc1	none (no result: D1 antagonist, TRHR ag, D1 ag, TRHR PAM, D1 PAM)
Cc1[nH]c(C(=O)O)c(C)c1C(=O)OC(C)C	D1 antagonist -53
CC(=O)Nc1ccc(C(=O)NNC(=O)c2cc([N+](=O)[O-])cc([N+](=O)[O-])c2)cc1	none
CCCNC(=O)c1ccccc1NC(=O)c1ccc(CSc2ccccc2)cc1	D1 antagonist -46, D1 ag 40
Cc1ccc(/C=N/NC(=O)c2cccc(NC(=O)c3ccccc3C)c2)o1	none
Cc1ccc([C@H]2C(C(=O)O)=CC[C@@H](c3cccs3)N2S(=O)(=O)c2ccc(C)cc2)cc1	none (no result: D1 antagonist, TRHR ag, D1 ag, TRHR PAM, D1 PAM)
O=C(Nc1nc2c(s1)CCCC2)c1cc(-c2ccncc2)nc2ccccc12	none
CC(=O)c1cc2ccc(O)cc2oc1=O	D1 ag 37.8
O=C(c1ccc([N+](=O)[O-])cc1)N(Cc1ccc(Cl)cc1)N1C(=O)CCCC1=O	TRHR ag 36.0
C#CCOCCOCCOCCNc1nc(N2CCN(C(=O)[C@H](CCCCN)n3cc([C@@H](N)C(C)CC)nn3)CC2)nc(N2CCN(C(=O)[C@H](CCCCN)n3cc([C@@H](N)CO)nn3)CC2)n1 (some centres not stated)	TRHR PAM 36.6 (no result: Glioma ERSR ind)
COc1cc(CN2CCN(C(c3ccccc3)c3ccccc3)CC2)cc(OC)c1OC	D1 antagonist -52.3
Cn1nnnc1Sc1ncnc2scc(-c3cc4ccccc4o3)c12	D1 antagonist -44!
O=S1(=O)N=C(N/N=C/c2cccs2)c2ccccc21	D1 antagonist -31
CCC(C)NC(=O)c1ccccc1NC(=O)c1ccc(CSc2ccccc2)cc1 (configuration not stated)	D1 ag 36
Cc1ccc(C)n1NC(=O)c1ccccc1Cl	none
CCSc1nnc2nc(C)cc(C)n12	none
Cc1ccc(C(=O)Nc2ccc(C(=O)N/N=C/c3ccccn3)cc2)cc1	D1 antagonist -38
COc1cc(CNC(C)C)c(Br)cc1OC1CCCC1	D1 antagonist -48.5
COC(=O)C1=NNC(C(=O)c2ccco2)C1c1ccc(OC)cc1 (configuration not stated)	none
CCc1ccc(NC(=O)Cn2c(=O)n(Cc3ccc(C)cc3)c(=O)c3cccnc32)cc1	none
O=C(COC(=O)c1cc(S(=O)(=O)N2CCOCC2)ccc1Cl)Nc1ccc(Cl)cn1	none (no result: D1 antagonist, TRHR ag, D1 ag, TRHR PAM, D1 PAM)
COc1ccc(-c2nc(CNS(=O)(=O)c3ccc(F)cc3)cs2)cc1	D1 antagonist -32 (no result: Glioma ERSR ind)
COc1ccc(OC)c(NC(=O)c2cccc(N3C(=O)C4C5CCC(C5)C4C3=O)c2)c1 (configuration not stated)	none

Assay outcomes (PubChem BioAssay)
